Laboratory results from PubChem BioAssay (NCI).
Compounds without any hit were thinned out: in the full panel of roughly 83,000, 20% have a hit.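 Each cell line was grown in a 96-well plate and treated with one concentration of compound for 48 hours. Values below 10 were considered active.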 A number with no mark means an inactive call. The source made the active and inactive calls.

test system: HL-60(TB) leukemia; assay: NCI-60 one-dose screen, 48 h (100 = growth as untreated, 0 = no growth, -100 = all killed); settings: 10 µM unless noted

Question: `c1cc(C2CCCCC2)ccc1OCCCCCCN1CCNCC1` was tested. Which growth did it give?
Answer: The growth was -38.4% (active).

Question: How did the growth turn out when `COc1ccc(C(=O)Nc2ccc3nc(N4CCCCC4)cc(C)c3c2)cc1OC` was run?
Answer: Its growth is 60.3%.

Question: With `CCC(C)[C@@H]1NC(=O)[C@@H]2CCCN2C(=O)[C@H](Cc2ccccc2)NC(=O)[C@@H]2CCCN2C(=O)[C@H](Cc2ccccc2)NC(=O)[C@@H]2CCCN2C(=O)[C@H](Cc2ccccc2)NC1=O` (stereo partly drawn) as the compound, how does the growth read?
Answer: The growth was 95.6%.
